According to PubChem BioAssay (EPA / NIEHS):
More than one record can exist for a structure, and the calls need not agree. The source made the active and inactive calls. Rule for the calls: active = hit-call score of the fitted dose curve at least 0.9, where 1 is the maximum; inactive = score below 0.9.

Read-out: Low-density lipoprotein receptor (LDLR), LDLR (gene 3949)
Experiment: BSK_CASM3C_LDLR: BioMAP Diversity Plus: CASM3C Assay for Low-density lipoprotein receptor (LDLR) Biomarker Activity (AID 2283045);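 note: LDLR protein level on the cell surface quantified by ELISA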
Conditions: primary human coronary artery smooth muscle cells; actives raise or lower the signal

| SMILES | outcome | AC50 |
| --- | --- | --- |
| CCn1c2ccccc2c2cc(N)ccc21 | inactive | – |
| Cc1ccc(Nc2ccc(O)c3c2C(=O)c2ccccc2C3=O)cc1 | inactive | – |
| Cc1ccc(O)c(C(C)(C)C)c1 | inactive | – |
| CCCCCCCCCCCCCCCCCC(=O)OCC(CC)CCCC (stereo not given) | inactive | – |
| CCCCC(CC)COCCC#N (stereo not given) | – | 0.151 µM (active) |
| C[C@H]1C[C@@H]2[C@H]([C@@H](O)C[C@@]3(C)[C@H]2CC[C@]3(O)C(=O)CO)[C@@]2(C)C=CC(=O)C=C12 | inactive | – |
| O=P(c1ccccc1)(c1ccccc1)c1ccccc1 | inactive | – |
| CC(C)Oc1ccccc1O | inactive | – |
| CC(=O)/C=C/C1=C(C)CCCC1(C)C | inactive | – |
| CC[Si](OC(C)=O)(OC(C)=O)OC(C)=O | inactive | – |
| CNC[C@H](O)c1cccc(O)c1 | inactive | – |
| O=[N+]([O-])c1cc(C(F)(F)F)ccc1Cl | inactive | – |
| CCCCCCCCCC=O | inactive | – |
| COc1cc(C=O)ccc1OC(=O)C(C)C | inactive | 0.15 µM (active) |
| Nc1cc([N+](=O)[O-])ccc1O | inactive | – |
| CCc1c(C)cc(N)c(CC)c1N | inactive | – |
| C=C(C)C(=O)O[C@H]1C[C@@H]2CC[C@@]1(C)C2(C)C | inactive | – |
| CC(=O)O[C@]1(C(C)=O)CC[C@H]2[C@@H]3C[C@H](C)C4=CC(=O)CC[C@]4(C)[C@H]3CC[C@@]21C | – | 14.7 µM (active) |
| CC1COc2ccccc2N1C(=O)C(Cl)Cl (stereo not given) | inactive | – |
| CC(C)(COC(=O)c1ccccc1)COC(=O)c1ccccc1 | inactive | – |
| CC(C)c1ccc(C(C)C)cc1 | inactive | – |
| CCC(=O)OCc1ccccc1 | inactive | – |
| CC(=O)OCCC(C)CC(C)(C)C (stereo not given) | inactive | – |
| CC1CCC(C(C)CS)CC1S (stereo not given) | – | 20 µM (active) |
| CC(=O)[C@H]1CC[C@H]2[C@@H]3CC=C4C[C@@H](O)CC[C@]4(C)[C@H]3CC[C@]12C | inactive | 1.86 µM (active) |

Read-out: Monocyte Chemoattractant Protein-1 (MCP1), CCL2 (gene 6347)
Experiment: BSK_CASM3C_MCP1: BioMAP Diversity Plus: CASM3C Assay for Monocyte Chemoattractant Protein-1 (MCP1) Biomarker Activity (AID 2283046);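 note: MCP-1 level quantified by ELISA 24 h after dosing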
Conditions: primary human coronary artery smooth muscle cells; actives raise or lower the signal

| SMILES | outcome | AC50 |
| --- | --- | --- |
| CCn1c2ccccc2c2cc(N)ccc21 | inactive | – |
| Cc1ccc(Nc2ccc(O)c3c2C(=O)c2ccccc2C3=O)cc1 | inactive | – |
| Cc1ccc(O)c(C(C)(C)C)c1 | – | 33.4 µM (active) |
| CCCCCCCCCCCCCCCCCC(=O)OCC(CC)CCCC (stereo not given) | inactive | – |
| CCCCC(CC)COCCC#N (stereo not given) | inactive | – |
| C[C@H]1C[C@@H]2[C@H]([C@@H](O)C[C@@]3(C)[C@H]2CC[C@]3(O)C(=O)CO)[C@@]2(C)C=CC(=O)C=C12 | inactive | 4.62 µM (active) |
| O=P(c1ccccc1)(c1ccccc1)c1ccccc1 | inactive | – |
| CC(C)Oc1ccccc1O | inactive | – |
| CC(=O)/C=C/C1=C(C)CCCC1(C)C | inactive | – |
| CC[Si](OC(C)=O)(OC(C)=O)OC(C)=O | inactive | – |
| CNC[C@H](O)c1cccc(O)c1 | inactive | – |
| O=[N+]([O-])c1cc(C(F)(F)F)ccc1Cl | inactive | – |
| CCCCCCCCCC=O | inactive | – |
| COc1cc(C=O)ccc1OC(=O)C(C)C | inactive | – |
| Nc1cc([N+](=O)[O-])ccc1O | inactive | – |
| CCc1c(C)cc(N)c(CC)c1N | inactive | – |
| C=C(C)C(=O)O[C@H]1C[C@@H]2CC[C@@]1(C)C2(C)C | – | 12.4 µM (active) |
| CC(=O)O[C@]1(C(C)=O)CC[C@H]2[C@@H]3C[C@H](C)C4=CC(=O)CC[C@]4(C)[C@H]3CC[C@@]21C | – | 0.604 µM (active) |
| CC1COc2ccccc2N1C(=O)C(Cl)Cl (stereo not given) | inactive | – |
| CC(C)(COC(=O)c1ccccc1)COC(=O)c1ccccc1 | inactive | – |
| CC(C)c1ccc(C(C)C)cc1 | – | 32.4 µM (active) |
| CCC(=O)OCc1ccccc1 | inactive | – |
| CC(=O)OCCC(C)CC(C)(C)C (stereo not given) | inactive | – |
| CC1CCC(C(C)CS)CC1S (stereo not given) | – | 30.9 µM (active) |
| CC(=O)[C@H]1CC[C@H]2[C@@H]3CC=C4C[C@@H](O)CC[C@]4(C)[C@H]3CC[C@]12C | inactive | 10.9 µM (active) |

Read-out: not listed separately
Experiment: BSK_CASM3C_Proliferation: Cell Proliferation Assessment in the BioMAP Diversity Plus: CASM3C Assay (AID 2283047);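 note: sulforhodamine B total protein stain as relative cell number at 560 nm; sub-confluent cells exposed 48 h before staining; fitted both ways against DMSO so gain or loss of cell number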
Conditions: primary human coronary artery smooth muscle cells

| SMILES | outcome | AC50 |
| --- | --- | --- |
| CCn1c2ccccc2c2cc(N)ccc21 | inactive | – |
| Cc1ccc(Nc2ccc(O)c3c2C(=O)c2ccccc2C3=O)cc1 | inactive | – |
| Cc1ccc(O)c(C(C)(C)C)c1 | – | 29.1 µM (active) |
| CCCCCCCCCCCCCCCCCC(=O)OCC(CC)CCCC (stereo not given) | inactive | – |
| CCCCC(CC)COCCC#N (stereo not given) | inactive | – |
| C[C@H]1C[C@@H]2[C@H]([C@@H](O)C[C@@]3(C)[C@H]2CC[C@]3(O)C(=O)CO)[C@@]2(C)C=CC(=O)C=C12 | inactive | – |
| O=P(c1ccccc1)(c1ccccc1)c1ccccc1 | inactive | – |
| CC(C)Oc1ccccc1O | inactive | – |
| CC(=O)/C=C/C1=C(C)CCCC1(C)C | inactive | – |
| CC[Si](OC(C)=O)(OC(C)=O)OC(C)=O | inactive | – |
| CNC[C@H](O)c1cccc(O)c1 | inactive | – |
| O=[N+]([O-])c1cc(C(F)(F)F)ccc1Cl | inactive | – |
| CCCCCCCCCC=O | inactive | – |
| COc1cc(C=O)ccc1OC(=O)C(C)C | inactive | – |
| Nc1cc([N+](=O)[O-])ccc1O | inactive | – |
| CCc1c(C)cc(N)c(CC)c1N | inactive | – |
| C=C(C)C(=O)O[C@H]1C[C@@H]2CC[C@@]1(C)C2(C)C | – | 23.5 µM (active) |
| CC(=O)O[C@]1(C(C)=O)CC[C@H]2[C@@H]3C[C@H](C)C4=CC(=O)CC[C@]4(C)[C@H]3CC[C@@]21C | inactive | – |
| CC1COc2ccccc2N1C(=O)C(Cl)Cl (stereo not given) | – | 8.84 µM (active) |
| CC(C)(COC(=O)c1ccccc1)COC(=O)c1ccccc1 | inactive | – |
| CC(C)c1ccc(C(C)C)cc1 | – | 31.4 µM (active) |
| CCC(=O)OCc1ccccc1 | inactive | – |
| CC(=O)OCCC(C)CC(C)(C)C (stereo not given) | inactive | – |
| CC1CCC(C(C)CS)CC1S (stereo not given) | – | 29.6 µM (active) |
| CC(=O)[C@H]1CC[C@H]2[C@@H]3CC=C4C[C@@H](O)CC[C@]4(C)[C@H]3CC[C@]12C | inactive | 6.96 µM (active) |
